The source of these data is the supplement of paper PMC10849652.

Common to all, as to test: log2 fold change, soluble protein after heating vs DMSO (PISA); higher = thermal stabilisation; K562 cells, 10 uM, 30 min; active = over 0.2 and 3.5 SD of the protein, either way, in both replicates (recomputed)
Compound in assay [1]: C1=CC=C(C=C1)[C@H](COC2=CC3=C(C=C2)NC(=O)N3)NC(=O)C4=CC=CN(C4=O)CC5=CC(=C(C=C5)F)F
In a few lines: (§1)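 K562 cells at 2×10^6 cells/mL were treated with 10 μM compound for 30 min. Aliquots were heated for 3 min across 48°C-58°C, pooled, and extracted in PBS with 0.5% NP-40 at 4°C; soluble protein was the supernatant after 21,000xg for 90 min. Soluble protein was quantified by TMTpro 16plex LC-MS/MS with channel sums equalised, and reported as log2 fold change in thermal stability against DMSO controls, with values from duplicates.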

Compound in assay [2]: CC1=C(SC2=C1C(=N[C@H](C3=NN=C(N32)C)CC(=O)N)C4=CC=C(C=C4)Cl)C
The procedure, abridged:
as §1

Compound in assay [3]: CC1=C2C(=CC=C1)N=C(N(C2=O)C3=CC=CC=C3C)CN4C=NC5=C(N=CN=C54)N
The procedure, abridged:
as §1

Compound in assay [4]: Cc1sc2c(c1C)C(c1ccc(Cl)cc1)=N[C@@H](CC(=O)OC(C)(C)C)c1nnc(C)n1-2
The procedure, abridged:
as §1

Compound in assay [5]: c1ccc([C@@H]2C[C@H]2NC2CCNCC2)cc1
In a few lines:
as §1

Targets with a hit are over-represented here; the source holds about 7,900 in all. About 0.6% of all pairs of compound and target were hits. Values without a mark were called inactive.

UniProt Q99627, sequence (Q99627 whole entry, looked up): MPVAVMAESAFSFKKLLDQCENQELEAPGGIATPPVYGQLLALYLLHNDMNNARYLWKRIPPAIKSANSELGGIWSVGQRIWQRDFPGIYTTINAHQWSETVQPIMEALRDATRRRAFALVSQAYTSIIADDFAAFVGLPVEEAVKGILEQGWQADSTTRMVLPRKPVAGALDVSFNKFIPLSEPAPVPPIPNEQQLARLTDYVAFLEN
UniProt P51946, sequence (P51946 whole entry, looked up): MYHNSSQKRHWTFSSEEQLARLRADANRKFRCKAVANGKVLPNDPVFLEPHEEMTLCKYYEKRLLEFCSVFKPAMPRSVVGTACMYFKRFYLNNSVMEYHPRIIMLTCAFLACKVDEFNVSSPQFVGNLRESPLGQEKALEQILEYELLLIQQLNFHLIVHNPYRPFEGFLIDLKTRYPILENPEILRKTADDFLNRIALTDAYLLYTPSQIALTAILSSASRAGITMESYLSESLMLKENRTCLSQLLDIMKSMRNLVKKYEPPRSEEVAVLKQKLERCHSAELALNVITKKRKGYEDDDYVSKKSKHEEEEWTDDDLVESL
UniProt P33240, sequence (P33240 whole entry, looked up): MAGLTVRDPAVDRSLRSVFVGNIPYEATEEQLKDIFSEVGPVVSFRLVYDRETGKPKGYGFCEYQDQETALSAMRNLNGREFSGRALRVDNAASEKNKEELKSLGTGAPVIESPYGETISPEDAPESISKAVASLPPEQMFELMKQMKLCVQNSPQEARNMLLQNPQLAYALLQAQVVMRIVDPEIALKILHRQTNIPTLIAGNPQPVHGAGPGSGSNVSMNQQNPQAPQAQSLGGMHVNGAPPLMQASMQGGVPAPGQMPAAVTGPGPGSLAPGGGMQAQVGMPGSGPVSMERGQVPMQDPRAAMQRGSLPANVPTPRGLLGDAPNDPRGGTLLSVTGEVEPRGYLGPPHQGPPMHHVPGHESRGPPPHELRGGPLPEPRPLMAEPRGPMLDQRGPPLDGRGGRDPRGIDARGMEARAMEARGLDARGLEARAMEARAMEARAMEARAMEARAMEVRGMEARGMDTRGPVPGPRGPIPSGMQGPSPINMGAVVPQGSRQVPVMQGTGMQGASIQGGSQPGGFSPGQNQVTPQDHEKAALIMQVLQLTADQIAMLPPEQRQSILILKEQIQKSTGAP
UniProt P21964, sequence (P21964 whole entry, looked up): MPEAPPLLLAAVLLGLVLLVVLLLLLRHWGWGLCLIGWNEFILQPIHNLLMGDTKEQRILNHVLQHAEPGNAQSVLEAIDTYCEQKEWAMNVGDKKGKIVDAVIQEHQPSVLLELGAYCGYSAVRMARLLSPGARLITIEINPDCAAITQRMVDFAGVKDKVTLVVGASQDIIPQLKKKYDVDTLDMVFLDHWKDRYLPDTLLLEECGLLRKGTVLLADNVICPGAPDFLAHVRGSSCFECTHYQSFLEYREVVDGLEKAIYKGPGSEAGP
UniProt Q14194, sequence (Q14194 whole entry, looked up): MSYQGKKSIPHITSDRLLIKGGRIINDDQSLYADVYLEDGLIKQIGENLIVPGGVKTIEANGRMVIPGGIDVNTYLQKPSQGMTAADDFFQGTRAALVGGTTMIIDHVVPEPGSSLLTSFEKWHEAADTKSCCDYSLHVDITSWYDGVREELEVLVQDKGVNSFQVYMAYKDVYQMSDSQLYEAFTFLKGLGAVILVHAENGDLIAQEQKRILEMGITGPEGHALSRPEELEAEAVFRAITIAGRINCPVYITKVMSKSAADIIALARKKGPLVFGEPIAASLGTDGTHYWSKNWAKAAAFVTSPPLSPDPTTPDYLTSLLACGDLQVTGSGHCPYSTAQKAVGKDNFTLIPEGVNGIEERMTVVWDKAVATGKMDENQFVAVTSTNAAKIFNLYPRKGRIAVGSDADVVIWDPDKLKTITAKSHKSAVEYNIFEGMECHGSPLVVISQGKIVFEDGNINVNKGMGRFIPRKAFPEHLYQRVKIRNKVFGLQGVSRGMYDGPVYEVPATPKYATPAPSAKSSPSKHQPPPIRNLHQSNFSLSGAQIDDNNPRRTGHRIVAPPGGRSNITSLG
UniProt Q99653, sequence (Q99653 whole entry, looked up): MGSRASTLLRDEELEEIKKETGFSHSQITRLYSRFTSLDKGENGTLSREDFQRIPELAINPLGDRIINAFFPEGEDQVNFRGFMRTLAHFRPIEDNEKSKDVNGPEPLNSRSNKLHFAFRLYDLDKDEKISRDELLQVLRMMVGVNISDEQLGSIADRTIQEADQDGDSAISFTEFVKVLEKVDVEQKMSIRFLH
UniProt Q8WUX2, sequence (Q8WUX2 whole entry, looked up): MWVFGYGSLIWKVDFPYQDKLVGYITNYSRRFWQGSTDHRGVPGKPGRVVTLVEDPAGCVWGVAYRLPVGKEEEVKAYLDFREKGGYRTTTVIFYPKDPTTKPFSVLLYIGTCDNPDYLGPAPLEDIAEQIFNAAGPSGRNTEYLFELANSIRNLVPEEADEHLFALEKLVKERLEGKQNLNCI
UniProt O15234, sequence (O15234 whole entry, looked up): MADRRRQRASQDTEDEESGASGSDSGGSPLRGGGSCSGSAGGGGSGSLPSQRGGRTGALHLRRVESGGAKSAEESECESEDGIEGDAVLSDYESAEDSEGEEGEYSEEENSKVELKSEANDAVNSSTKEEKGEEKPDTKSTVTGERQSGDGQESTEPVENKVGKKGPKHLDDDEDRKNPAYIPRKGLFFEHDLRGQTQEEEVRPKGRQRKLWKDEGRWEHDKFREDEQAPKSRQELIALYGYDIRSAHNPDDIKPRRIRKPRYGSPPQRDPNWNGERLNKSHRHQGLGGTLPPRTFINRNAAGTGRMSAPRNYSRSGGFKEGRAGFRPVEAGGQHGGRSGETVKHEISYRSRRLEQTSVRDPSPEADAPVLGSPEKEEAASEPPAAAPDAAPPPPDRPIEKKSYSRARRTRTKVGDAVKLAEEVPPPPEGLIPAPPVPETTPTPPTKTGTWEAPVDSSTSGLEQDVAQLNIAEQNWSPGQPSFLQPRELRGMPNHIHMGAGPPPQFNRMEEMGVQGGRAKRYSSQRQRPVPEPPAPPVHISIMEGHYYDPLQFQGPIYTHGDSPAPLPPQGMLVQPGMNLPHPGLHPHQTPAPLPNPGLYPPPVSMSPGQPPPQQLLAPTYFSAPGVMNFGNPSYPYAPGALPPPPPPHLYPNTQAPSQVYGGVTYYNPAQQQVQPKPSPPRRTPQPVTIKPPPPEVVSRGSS
UniProt Q5RI15, sequence (Q5RI15 whole entry, looked up): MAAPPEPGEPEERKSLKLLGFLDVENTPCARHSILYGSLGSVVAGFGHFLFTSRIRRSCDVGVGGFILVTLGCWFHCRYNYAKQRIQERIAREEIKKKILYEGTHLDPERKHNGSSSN
UniProt Q9NZN8, sequence (Q9NZN8 whole entry, looked up): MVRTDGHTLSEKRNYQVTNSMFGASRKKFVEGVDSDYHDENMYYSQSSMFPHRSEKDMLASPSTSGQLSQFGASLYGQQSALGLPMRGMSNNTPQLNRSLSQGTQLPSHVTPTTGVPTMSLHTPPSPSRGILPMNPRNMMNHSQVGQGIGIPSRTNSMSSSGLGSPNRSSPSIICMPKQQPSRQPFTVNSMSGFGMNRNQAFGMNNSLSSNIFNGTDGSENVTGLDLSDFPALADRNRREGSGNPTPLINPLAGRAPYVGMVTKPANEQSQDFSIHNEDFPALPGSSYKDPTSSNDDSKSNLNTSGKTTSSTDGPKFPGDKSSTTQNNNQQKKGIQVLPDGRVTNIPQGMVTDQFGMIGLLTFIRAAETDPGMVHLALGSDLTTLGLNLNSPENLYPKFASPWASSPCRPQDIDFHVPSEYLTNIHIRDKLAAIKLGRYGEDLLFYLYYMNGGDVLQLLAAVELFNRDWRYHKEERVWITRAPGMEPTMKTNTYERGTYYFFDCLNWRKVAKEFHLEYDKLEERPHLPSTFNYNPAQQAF
UniProt O76031, sequence (O76031 whole entry, looked up): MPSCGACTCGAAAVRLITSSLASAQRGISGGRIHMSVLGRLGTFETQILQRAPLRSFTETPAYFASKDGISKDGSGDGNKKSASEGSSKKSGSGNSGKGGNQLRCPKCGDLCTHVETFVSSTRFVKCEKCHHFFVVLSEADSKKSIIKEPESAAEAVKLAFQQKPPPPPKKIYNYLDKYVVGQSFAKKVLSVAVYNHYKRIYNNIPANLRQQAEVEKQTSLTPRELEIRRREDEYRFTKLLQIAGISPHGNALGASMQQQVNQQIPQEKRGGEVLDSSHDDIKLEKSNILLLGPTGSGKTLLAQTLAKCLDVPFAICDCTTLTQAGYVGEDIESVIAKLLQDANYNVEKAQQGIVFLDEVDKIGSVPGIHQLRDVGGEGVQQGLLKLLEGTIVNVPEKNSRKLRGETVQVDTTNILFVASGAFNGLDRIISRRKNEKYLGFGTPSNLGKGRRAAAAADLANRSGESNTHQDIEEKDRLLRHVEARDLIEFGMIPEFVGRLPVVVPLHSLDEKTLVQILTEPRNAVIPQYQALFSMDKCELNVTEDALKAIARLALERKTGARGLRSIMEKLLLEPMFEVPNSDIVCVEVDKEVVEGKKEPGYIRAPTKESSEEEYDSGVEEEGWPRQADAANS
UniProt Q9UNS2, sequence (Q9UNS2 whole entry, looked up): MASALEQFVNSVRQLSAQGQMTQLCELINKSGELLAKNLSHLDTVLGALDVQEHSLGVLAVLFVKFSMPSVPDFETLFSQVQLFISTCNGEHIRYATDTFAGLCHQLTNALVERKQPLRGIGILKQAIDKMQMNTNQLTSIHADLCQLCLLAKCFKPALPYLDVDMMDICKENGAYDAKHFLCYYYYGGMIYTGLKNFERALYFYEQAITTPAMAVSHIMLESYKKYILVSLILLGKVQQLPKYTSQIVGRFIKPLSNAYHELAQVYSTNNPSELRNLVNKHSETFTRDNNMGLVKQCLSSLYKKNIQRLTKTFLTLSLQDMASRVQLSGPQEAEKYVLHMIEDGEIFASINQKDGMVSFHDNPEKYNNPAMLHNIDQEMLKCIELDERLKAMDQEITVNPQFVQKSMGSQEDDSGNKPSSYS
UniProt P20674, sequence (P20674 whole entry, looked up): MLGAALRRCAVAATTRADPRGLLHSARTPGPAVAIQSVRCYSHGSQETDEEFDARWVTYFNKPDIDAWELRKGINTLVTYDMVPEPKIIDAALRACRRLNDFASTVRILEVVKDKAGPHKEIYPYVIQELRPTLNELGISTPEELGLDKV

Take CSTF2 (UniProt P33240): the log2 fold change in assay [1] is 0.017; in assay [2], 0.04; in assay [3] it was 0.057; in assay [4], -0.026; in assay [5] it was 0.021.
The matching figures for CHD3 isoform 3 (UniProt Q12873): -0.104, 0.038, 0.069, -0.038 and 0.087.
The matching figures for COX5A (UniProt P20674): 0.016, 0.059, 0.037, -0.075 and -0.043.
With CHP1 (UniProt Q99653), the log2 fold change in assay [1] was 0.022; in assay [2] it was 0.016; in assay [3] it was -0.058; in assay [4], -0.057; in assay [5], -0.015.
Take CDK8 (UniProt P49336): the log2 fold change in assay [1] was 0; in assay [2], -0.043; in assay [3] it was 0.018; in assay [4] it was 0.035; in assay [5], -0.129.
The matching figures for CDK13 (UniProt Q14004): 0.031, 0.019, -0.017, 0.161 and -0.004.
The matching figures for CSK (UniProt P41240): -0.096, 0.051, 0.057, 0.011 and -0.032.
For CDC42EP1 (UniProt Q00587), in that order: -0.067, 0.107, 0.041, 0.043 and -0.029.
Consider CERT isoform 3 (UniProt Q9Y5P4), for which the log2 fold change in assay [1] was 0.102; in assay [2], 0.029; in assay [3] it was 0.066; in assay [4] it was 0.14; in assay [5], -0.028.
As for CASC3 (UniProt O15234), the log2 fold change is 0.02 in assay [1]; 0.044 in assay [2]; 0.015 in assay [3]; 0.244 in assay [4]; 0.025 in assay [5].
For CHAC2 (UniProt Q8WUX2), in that order: -0.036, -0.034, -0.034, 0.008 and 0.027.
In the case of CCNH (UniProt P51946), the log2 fold change was 0.02 in assay [1]; -0.035 in assay [2]; 0.032 in assay [3]; 0.002 in assay [4]; 0.033 in assay [5].
For CPQ (UniProt Q9Y646), in that order: 0.045, -0.077, -0.078, -0.031 and 0.084.
As for CASP2 (UniProt P42575), the log2 fold change in assay [1] is -0.039; in assay [2] it was 0.016; in assay [3] it was 0.027; in assay [4] it was -0.01; in assay [5], -0.039.
Regarding CCDC57 (UniProt Q2TAC2), the log2 fold change in assay [1] was 0.015; in assay [2] it was 0.262 (active); in assay [3], 0.047; in assay [4], -0.161; in assay [5] it was -0.139.
The matching figures for COPS3 (UniProt Q9UNS2): 0.011, 0.001, 0, -0.007 and -0.005.
For COMT (UniProt P21964), in that order: 0.024, 0.142, 0.09, -0.028 and -0.038.
The matching figures for CLPX (UniProt O76031): 0.011, -0.02, 0.013, -0.035 and 0.048.
As for COPS8 (UniProt Q99627), the log2 fold change is 0.002 in assay [1]; 0.086 in assay [2]; 0.039 in assay [3]; -0.123 in assay [4]; -0.014 in assay [5].
For CRMP1 isoform 2 (UniProt Q14194), in that order: -0.014, 0.074, -0.066, 0.002 and -0.006.
For CDK5 (UniProt Q00535), in that order: -0.015, 0.087, -0.003, -0.023 and -0.005.
For COX20 isoform 2 (UniProt Q5RI15), in that order: 0.071, 0.05, 0, -0.022 and 0.042.
Turning to C19orf53 (UniProt Q9UNZ5), the log2 fold change is 0.105 in assay [1]; -0.258 in assay [2]; -0.266 in assay [3]; 0.203 in assay [4]; -0.01 in assay [5].
The matching figures for CNOT2 (UniProt Q9NZN8): 0.024, -0.014, 0.056, 0.031 and -0.002.
